High-throughput results from PubChem BioAssay.
Only some compounds are listed: those with a hit (about 5.9% of all), similar ones and a draw of the others.
RORgamma inh – qHTS for inhibitors of ROR gamma transcriptional activity | Nuclear receptor ROR-gamma (Mus musculus), P51450 | Drosophila S2 Gal4-RORgamma UAS-luciferase reporter, 20 h | Potency, µM (top dose mostly 53.6 µM), inactives show at the highest dose activity change, negative = inhibition, actives largely listed as inhibitors | 310,000 tested, 5.4% active | AID 2551, 2010; further: on the % scale 0 is the no-effect control and ±100 the full control effect; nearly all actives have a fitted effect of over 60% in size
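Stably transfected Drosophila Schneider cells are the test system, with ROR gamma fused to Gal4 and luciferase under UAS control; luminescence is read after 20 hr of 700 uM copper sulfate induction at ambient temperature.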
VP16 counter – VP16 counterscreen qHTS for inhibitors of ROR gamma transcriptional activity; Drosophila S2 Gal4-VP16 UAS-luciferase, luminescence, 20 h; Potency, µM (series often up to 53.6 µM), for the others: top-dose activity, negative = inhibition, usual class: inhibitors; 310,000 tested, 3.5% active;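 further: Gal4-VP16 expression switched on by copper sulfate through the metallothionein promoter; on the % scale 0 is the no-effect control and ±100 the full control effect; nearly all actives have a fitted effect of over 50% in size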
GLP-1R inv ag – qHTS of GLP-1 Receptor Inverse Agonists (Inhibition Mode) | Glucagon-like peptide 1 receptor (Homo sapiens), P43220 | 410,000 tested, 1.6% active | Potency, µM (top dose mostly 38.3 µM), inactives show at the highest dose activity change, negative = inhibition, most hits filed as inhibitors | HEK293 GLP-1R CRE-luciferase, luminescence, 24 h; GLP-1R form is constitutively active; further: on the % scale 0 is the no-effect control and ±100 the full control effect; nearly all actives have a fitted effect of over 55% in size
Target sequence (P43220 whole entry, looked up): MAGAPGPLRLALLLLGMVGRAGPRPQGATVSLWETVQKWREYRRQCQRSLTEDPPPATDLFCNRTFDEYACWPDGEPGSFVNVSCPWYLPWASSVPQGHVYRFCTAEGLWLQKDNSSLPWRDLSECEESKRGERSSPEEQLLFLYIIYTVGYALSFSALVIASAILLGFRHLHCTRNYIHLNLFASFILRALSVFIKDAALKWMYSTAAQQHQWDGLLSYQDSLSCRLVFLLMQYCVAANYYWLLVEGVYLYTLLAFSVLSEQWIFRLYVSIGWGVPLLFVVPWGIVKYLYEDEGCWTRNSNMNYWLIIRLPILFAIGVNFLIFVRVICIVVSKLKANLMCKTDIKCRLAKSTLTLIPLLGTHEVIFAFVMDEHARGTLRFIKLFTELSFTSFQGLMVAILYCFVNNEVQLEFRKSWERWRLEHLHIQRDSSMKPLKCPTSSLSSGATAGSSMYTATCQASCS
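GLP-1R inverse agonism mode: basal reporter luminescence in engineered HEK293 cells measured after one day of compound exposure at 37 deg C, with a 12 min room-temperature detection step.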
HEK293 tox – qHTS of GLP-1 Receptor Inverse Agonists: Cytotox Screen; HEK293 cAMP-luciferase reporter cells, luminescence, 24 h; Potency, µM (highest dose often 38.3 µM), for the others: at the top dose activity change, negative = inhibition, actives largely listed as inhibitors; 410,000 tested, 0.13% active; AID 624418, 2012;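 further: loss of luciferase light is scored as toxicity; on the % scale 0 is the no-effect control and ±100 the full control effect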
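1536-well qHTS counterscreen of the MLSMR; 200 cells/uL, 12 h pre-incubation, 23 nL cpd, 24 h at 37 deg C 5% CO2, luciferase detection reagent, 12 min RT, luminescence. Inhibition = undesired.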
GLP1R ag – qHTS of GLP-1 Receptor Agonists; Glucagon-like peptide 1 receptor (Homo sapiens), P43220; HEK293 GLP-1R CRE-luciferase, luminescence, 4-6 h; cells express a hypersensitive GLP-1R form; Potency, µM (doses to about 45.6 µM), for inactives: at the highest dose activation, most hits filed as activators; 380,000 tested, 0.007% active; AID 624172, 2012; further: % of control where 0% means no effect
Active calls of the source: *; ? = inconclusive; nt = no result given; [ ] = dose if it differs, or a comment. The call rests on the fitted dose curve; in most records, active means well fitted curve in the direction sought with a large enough effect; inconclusive means small, poorly fitted or top-dose-only effect, or another doubt; inactive means no such curve, though single readings can be large; an effect the other way counts as inactive or inconclusive. Potency means the concentration at half of the fitted maximal effect.

SMILES | RORgamma inh | VP16 counter | GLP-1R inv ag | HEK293 tox | GLP1R ag
NC1=CC(=O)c2cccc3cccc1c23 | 11µM* | 22µM* | nt | nt | nt
O=C(c1ccc(F)cc1)C(CN1CCOCC1)c1ccccc1 (stereo not drawn) | 5.6µM* | 11µM* | ? | -26% | -47%
COc1ccc(C(=O)NCC(c2cccs2)S(=O)(=O)c2ccc(F)c(C)c2)cc1 (stereo not drawn) | nt | nt | ? | -8% | 1%
COc1ccc(OCC(=O)Nc2nc3ccccc3[nH]2)cc1 | 0.79µM* | 7% | 1% | -19% | 11%
S=c1[nH]nc(-c2ccc3ccccc3n2)n1-c1ccc2ncccc2c1 | ? | ? | 32% | -16% | -1%
CCCCc1ccc(NC(=S)NCc2cccc(OC)c2)cc1 | 3.5µM* | 0%[10 µM] | ? | ? | 19%
O=C(CN(Cc1ccco1)Cc1ccco1)Nc1cc(S(=O)(=O)N2CCCCC2)ccc1Cl | nt | nt | 10µM* | -3% | -3%
Cc1cccc(Cn2c(=O)n(Cc3ccc(C(=O)NC4CCN(Cc5ccccc5)CC4)cc3)c(=O)c3ccccc32)c1 | nt | nt | 3% | 2% | 1%
CCCC1O[C@@H]2CC3C4CCC5=CC(=O)C=C[C@]5(C)C4C(OC(C)=O)C[C@]3(C)[C@]2(C(=O)COC(C)=O)O1 (stereo partly drawn) | ? | -8% | ? | -23% | 1%
CCNC(=S)NNC(=O)c1ccncc1 | ? | -10% | 20% | 7% | 19%
Cc1ccc(C(=O)N/N=C/c2ccc(-c3ccccc3[N+](=O)[O-])o2)cn1 | 18% | 1% | -16% | -21% | 0%
Cc1nc(Nc2ccc(Cl)c(Cl)c2)sc1C(=O)Nc1ccccc1 | ? | ? | ? | ? | 1%
O=C(Nc1cnc2ccccn2c1=O)c1ccc(Cl)cc1Cl | 2.5µM* | ? | ? | 11% | 0%
CCOc1ccc(/C(CCC(=O)O)=N/NC(=S)NCCc2ccccc2)cc1 | 7.9µM* | ? | -2% | ? | 4%
CC(C)Cn1c(-c2ccc(F)cc2)n[nH]c1=S | 7.1µM* | 10µM* | -11% | ? | 13%
CCCNC(=O)c1ccc(-c2nc3ccccc3s2)s1 | 11µM* | ? | ? | 23% | -20%
O=C(N/N=C\c1cccc([N+](=O)[O-])c1O)C1COc2ccccc2O1 (stereo not drawn) | 1.8µM* | 2µM* | -23% | -7% | -10%
Cc1ccc(CCNC(=O)Cn2ncc3c([nH]c4ccc(C)cc43)c2=O)cc1 | nt | nt | -3% | 2% | nt
C=CCn1c(=S)[nH]c2scc(-c3ccc(C)o3)c2c1=O | 0.28µM* | 1.3µM* | -19% | 5% | 3%
COc1ccccc1NC(=O)Nc1ccc(-n2ccc(C(F)(F)F)n2)cc1 | ? | 29% | 2µM* | -24% | 1%
COc1cccc(CS(=O)(=O)c2nnnn2CC(C)C)c1 | -17% | 0% | nt | nt | nt
O=C1CN(C(=S)Nc2ccccc2Cl)CCN1 | -15% | 10% | -5% | 3% | 2%
O=C(Nc1ccc2nsnc2c1)N1CCCCCC1 | ? | 11% | 3% | 1% | 8%
Cc1cc(-n2[nH]c(C)c(C)c2=O)nc(-c2ccccc2O)n1 | 11µM* | ? | -26% | 7% | 10%
CC(CCc1ccccc1)NC(=O)Cc1ccccc1 (stereo not drawn) | 4% | 14% | -19% | -5% | -2%
SMILES | RORgamma inh | VP16 counter | GLP-1R inv ag | HEK293 tox | GLP1R ag
CCC1=NN(C(=O)c2ccc(Cl)cc2)C(O)(c2ccccc2)C1 (stereo not drawn) | ? | 10µM* | ? | -20% | 0%
CSc1cccc(NS(=O)(=O)c2ccc3c(c2)CCN3C(C)=O)c1 | ? | 4.5µM* | ? | 3% | 11%
Cc1cccc(N(CC(=O)Nc2ccccc2C(F)(F)F)S(=O)(=O)c2ccccc2)c1C | nt | nt | 11µM* | 1% | -6%
Cc1ccc2c(c1)N(C(=O)CCC(=O)NCc1cccs1)CCO2 | nt | nt | -6% | 3% | nt
CCOC(=O)c1ccccc1NC(=O)c1sc2nc3n(c(=O)c2c1C)CCCCC3 | nt | nt | 11% | 10% | nt
CC(C)C1COC(c2cccn2Cc2ccccc2Cl)=N1 (stereo not drawn) | ? | 7% | ? | -1% | 11%
CC/C(CC(=O)C(F)(F)F)=N\NC(=O)/C(C#N)=C/N(C)C | 7.1µM* | ? | 8% | 3% | 2%
C#CCn1c(=NC(=O)CSC(C)=O)sc2cc(F)ccc21 | 2.5µM* | -29% | 3.5µM* | ? | 5%
COc1cccc(Cn2c(=O)n(Cc3ccccc3)c(=O)c3c2c2cc(OC)ccc2n3C)c1 | nt | nt | 8% | -3% | 0%
CC(C)Cn1c(-c2csc3c2CCCC3)n[nH]c1=S | 2.8µM* | 5µM* | ? | 4% | -5%
CC(=O)c1cccc(NC(=O)Nc2nnc(N3CCCC3)s2)c1 | nt | nt | 11% | 1% | nt
Cc1nn(C)c(Cl)c1NC(=O)OCc1ccc(Cl)cc1Cl | ? | 8.9µM* | ? | -18% | 1%
CCC(=O)N1CCc2cc(S(=O)(=O)NC(Cc3ccccc3)C(=O)NCc3ccc(F)cc3)ccc21 (stereo not drawn) | nt | nt | 2% | 0% | nt
Cc1ccc(S(=O)(=O)N2CCCCC2)cc1NC(=O)COC(=O)C1(C)CC1(Cl)Cl (stereo not drawn) | nt | nt | 7.9µM* | -7% | 10%
COc1cc(Br)c(C2CC(=O)Nc3cc(OC)c(OC)c(OC)c32)cc1OC (stereo not drawn) | nt | nt | -26% | 0% | -3%
COc1cccc(-c2nnc(-c3ccc(C)o3)o2)c1 | 11µM* | ? | 0% | -25% | -6%
